Assay outcomes: PubChem, National Center for Advancing Translational Sciences (NCATS)
uPA surface inh: qHTS for Inhibitors of Cell Surface uPA Generation. Potency, µM (top dose mostly 38.3 µM), without a hit: top-dose activity change, negative = inhibition, actives largely listed as inhibitors. cell surface uPA generation assay, qHTS. AID 540303, 2011. 330,000 tested, 0.31% active; active = well fitted inhibition curve with a large enough effect; inconclusive = small, poorly fitted or top-dose-only effect; inactive = no such curve, though single readings can be large or run the other way; tested in mouse RAW 264.7 cells; note: potency is the fitted concentration of half-maximal effect; % is set by controls: 0 for no effect and ±100 for the full control effect; nearly all actives have a fitted effect of over 55% in size
TDP1 cell noCPT: qHTS for Inhibitors of human tyrosyl-DNA phosphodiesterase 1 (TDP1): qHTS in cells in absence of CPT; DT40 Tdp1-/- hTDP1 cells, no CPT, ATP luminescence, 48 h; Potency, µM (highest dose often 46.2 µM), without a hit: at the top dose activity change, negative = growth inhibition, hits mostly inhibitors; 420,000 tested, 15% active; AID 686978, 2013; note: potency is the fitted concentration of half-maximal effect; % is set by controls: 0 for no effect and ±100 for the full control effect; nearly all actives have a fitted effect of over 55% in size
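Cells were dispensed at 400 per well, compounds added by pin tool, plates incubated ≥48 hr at 37 °C, then CellTiter-Glo added for 30 min at room temperature before luminescence reading. Line: DT40 Tdp1-/- complemented with hTDP1; camptothecin omitted.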
TDP1 cell CPT: qHTS for Inhibitors of human tyrosyl-DNA phosphodiesterase 1 (TDP1): qHTS in cells in presence of CPT. AID 686979, 2013. chicken DT40 Tdp1-/-;hTDP1 cells + 20 nM CPT, ATP luminescence, 48 h. 420,000 tested, 12% active. Potency, µM (doses to about 46.2 µM), without a hit: at the highest dose activity change, negative = growth inhibition, usual class: inhibitors; note: potency is the fitted concentration of half-maximal effect; % is set by controls: 0 for no effect and ±100 for the full control effect; nearly all actives have a fitted effect of over 55% in size
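Chicken DT40 Tdp1-/- cells stably complemented with human TDP1 were seeded at 400 cells/well in medium containing 20 nM camptothecin, exposed to pin-transferred compounds, and grown at 37 °C for at least 48 hr. Viability was read as ATP luminescence.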
TDP1 inh: qHTS Assay for Inhibitors of Tyrosyl-DNA Phosphodiesterase (TDP1); Tyrosyl-DNA phosphodiesterase 1 (Homo sapiens), Q9NUW8; recombinant TDP1, AlphaScreen DNA substrate cleavage; Potency, µM (top dose mostly 130 µM), for inactives: top-dose activity change, negative = inhibition, most hits filed as inhibitors; 350,000 tested, 0.28% active; AID 485290, 2010; note: potency is the fitted concentration of half-maximal effect; % is set by controls: 0 for no effect and ±100 for the full control effect; nearly all actives have a fitted effect of over 40% in size
Target sequence (Q9NUW8 whole entry, looked up): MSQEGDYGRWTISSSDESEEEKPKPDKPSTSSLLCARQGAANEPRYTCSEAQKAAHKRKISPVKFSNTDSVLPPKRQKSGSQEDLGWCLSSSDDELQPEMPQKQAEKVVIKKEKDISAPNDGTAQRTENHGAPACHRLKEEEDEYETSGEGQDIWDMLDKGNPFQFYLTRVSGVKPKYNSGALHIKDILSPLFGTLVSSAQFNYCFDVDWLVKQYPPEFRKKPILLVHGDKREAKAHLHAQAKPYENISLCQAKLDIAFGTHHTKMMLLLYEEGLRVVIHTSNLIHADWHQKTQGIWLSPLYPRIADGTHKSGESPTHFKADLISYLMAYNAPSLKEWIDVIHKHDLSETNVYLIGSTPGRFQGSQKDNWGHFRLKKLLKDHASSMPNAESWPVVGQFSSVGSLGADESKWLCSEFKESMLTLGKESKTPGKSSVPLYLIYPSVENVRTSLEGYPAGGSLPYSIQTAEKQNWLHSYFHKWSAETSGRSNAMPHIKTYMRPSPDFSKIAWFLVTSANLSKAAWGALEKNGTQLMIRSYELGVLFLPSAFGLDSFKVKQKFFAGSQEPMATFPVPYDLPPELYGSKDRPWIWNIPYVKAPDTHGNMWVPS
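Steps: enzyme plus compound, 15 min RT; add biotin/phosphotyrosine-FITC oligonucleotide (15 nM final), react 5 min; add donor/acceptor beads (10 ug/ml final), 10 min; read AlphaScreen. Tdp1 at 1 nM final.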
miR-21 reporter: qHTS Assay for Modulators of miRNAs and/orActivators of miR-21; HeLa miR-21 FLuc reporter, luciferase, 48 h; Potency, µM (titrated, usually from 38.3 µM), inactives show top-dose activity change, positive = activation, actives largely listed as activators; 340,000 tested, under 10 active; AID 2288, 2010;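 note: % of control where 0% means no effect; miR-21 action dims this reporter so a rising signal means less miR-21 action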
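HeLa cells endogenously expressing miR-21, stably carrying CMV-driven firefly luciferase with a downstream miR-21 binding site, 2000 cells/well. Titrations up to approximately 40 uM, 48 hours; luciferase luminescence read.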
Numbers without * were called inactive; ? = inconclusive; . = not tested or not shown; ! = not confirmed by another sample; [ ] = another dose, or the depositor's remark. Most compounds without a hit are left out; they make up all but 16% or so of the library. Unless noted, calls come from the whole dose curve; as a rule, active = well fitted curve in the direction sought with a large enough effect; inconclusive = small, poorly fitted or top-dose-only effect, or another doubt; inactive = no such curve, though single readings can be large; an effect the other way counts as inactive or inconclusive.

SMILES	uPA surface inh	TDP1 cell noCPT	TDP1 cell CPT	TDP1 inh	miR-21 reporter
Fc1ccccc1CSc1ccc(-c2ccco2)nn1	-9%	?	-22%	3%	-52%
C/C(=N\NC(=O)c1cccc(F)c1)c1ccc(NC(=O)Cc2ccccc2)cc1	-2%	-4%	6%	-5%	-50%
COc1cc2ccccc2cc1C(=O)Nc1ccc(N2CCN(C(=O)C(C)C)CC2)cc1	3%	10µM*	16µM*	7%	2%
O=S(=O)(c1ccc(N2CC=C(c3ccccc3)CC2)nc1)N1CCCC1	.	18µM*	16µM*	-2%	4%
CC[C@@H](C)[C@H](CN[C@H](CNC)C(C)C)NC[C@@H](C)c1ccc(CC(C)C)cc1	?	1.5µM*	1.5µM*	.	?
Cc1ccc2c(=O)c(C(=O)c3ccccc3)cn(CC(=O)Nc3ccccc3C)c2n1	.	0%	-13%	5%	-1%
CCOc1ccc(N(CC)C(=O)Cc2c(C(=O)O)n(C)c3ccccc23)cc1	9%	8%	17%	.	2%
O=C(Nc1ccc2nc(C3CC3)n(Cc3ccc(F)cc3)c(=O)c2c1)c1ccco1	-12%	?	20µM*	10%	-9%
CC(C)C(=O)Nc1ccc(Br)cc1Cl	-6%	-18%	12%	8%	-6%
CC(=O)Nc1cccc(NC(=O)Nc2ccc(C(C)=O)cc2)c1	-7%	-22%	-17%	7%	-13%
O=S1(=O)CCOCCCN1Cc1ccccc1Br	0%	-28%	29µM*!	.	0%
CC(=O)Nc1nc(C)c(-c2csc(Nc3cccc([N+](=O)[O-])c3)n2)s1	-14%	5.2µM*	8.2µM*	-1%	-8%
Cc1cnc(CNc2ccnc(-c3ccccc3CN(C)C)n2)cn1	.	-2%	1%	.	.
CC(OC(=O)CCc1nc2ccccc2c(=O)[nH]1)C(=O)Nc1cccc(C(F)(F)F)c1 (stereo unspecified)	0%	-4%	7%	-1%	.
CCN1CCCC1CNC(=O)c1ccc2c(c1)NC(=O)/C(=C\c1ccc(C)cc1)S2 (stereo unspecified)	-16%	16µM*	?	7%	?
COc1ccc(OCc2cc(C(=O)N(C)Cc3cc(C)no3)no2)c(Cl)c1	-9%	?	-6%	0%	-60%
COC(=O)[C@@]12OC[C@]34[C@H]([C@@H](O)[C@@H]1O)[C@@]1(C)C(=O)C(O[C@@H]5OC(CO)[C@@H](O)[C@@H](O)[C@@H]5O)=C[C@@H](C)[C@@H]1C[C@H]3OC(=O)[C@H](OC(=O)/C=C(\C)C(C)(C)OC(C)=O)[C@@H]24 (stereo partly specified)	?	3.3µM*	5.2µM*	.	.
CSCC[C@H](NS(=O)(=O)c1ccc(C(C)=O)cc1)c1nnc2ccccn12	4%	7%	3%	40µM*	0%
Cc1ccc(CC(=O)NCCCc2ccccc2)cc1	1%	-11%	-7%	3%	-11%
COc1ccc(C(=O)N/C(=C/c2ccco2)C(=O)NC2CCS(=O)(=O)C2)cc1 (stereo unspecified)	5%	5%	14%	1%	0%
O=C(NCCn1cc(SCc2ccccc2)c2ccccc21)c1c(F)cccc1F	?	23µM*	?	3%	-5%
CC/C(=N/Nc1cccc(C)c1)c1cnnc(SC)n1	3%	?	?	10%	-23%
COCC1CCCCN1C(=O)c1cccc(OC2CCN(C(=O)C3CC3)CC2)c1 (stereo unspecified)	12%	-23%	-23%	6%	-33%
Nc1nc2ccccc2n1/N=C/c1ccc([N+](=O)[O-])s1	-5%	2.9µM*	2.1µM*	.	20%
CCOc1ccccc1NC(=O)CN1C(=O)COc2ccc(S(=O)(=O)N3CCOCC3)cc21	-6%	?	?	7%	3%
SMILES	uPA surface inh	TDP1 cell noCPT	TDP1 cell CPT	TDP1 inh	miR-21 reporter
CN(C1=C(N2CCCCC2)C(=O)c2ccccc2C1=O)c1ccccc1	9%	21µM*	15µM*	13%	5%
Cc1cc(C)cc(OCC(=O)NCC2(N3CCOCC3)CCCCC2)c1	.	26µM*	?	5%	?
CCCn1nc([N+](=O)[O-])c(C(C#N)c2nc3ccccc3s2)c(Cl)c1=O (stereo unspecified)	.	16µM*	18µM*	12%	?
CCCC(=O)c1ccc(N2CCN(C(=O)c3cccs3)CC2)c(F)c1	-14%	?	?	.	-8%
CCCc1c(-c2ccc(Cl)cc2)ncn1CCc1ccccc1OC	.	5.8µM*	6.5µM*	.	.
CS(=O)(=O)N1CCc2cc(C(=O)O)ccc21	0%	-7%	-6%	0%	-5%
COc1ccc(N(Cc2cc3cc(OC)ccc3[nH]c2=O)C(=O)c2cccnc2)cc1	-2%	23µM*	16µM*	0%	-2%
Cc1ccn2c(NC(=O)c3ccccc3)c(-c3cccs3)nc2c1	.	-7%	-32%	4%	-24%
COc1cc(CCCN2C(=O)C(=O)NC[C@@H]2CC2CCCCC2)cc(OC)c1OC	12%	-5%	5%	-4%	.
CCOC(=O)c1ccc(NC(=S)N2CCC(C(N)=O)(N3CCCCC3)CC2)cc1	0%	-17%	-10%	3%	10%
O=C(NNC1=Nc2ccccc2SC1)c1ccc(Cl)cc1	-1%	12µM*	6.5µM*	.	7%
Cc1nc2nc(-c3ccco3)[nH]n2c(=O)c1C	.	-15%	-1%	2%	1%
CC1Sc2ccc(S(=O)(=O)N3CCC(C(=O)NCCc4ccccc4)CC3)cc2NC1=O (stereo unspecified)	-11%	?	?	4%	12%
Cn1nnnc1SCC(=O)N1N=C(c2cccs2)CC1c1cccs1 (stereo unspecified)	-3%	?	?	1%	.
CCOc1ccc(C2C(C(=O)c3cccs3)=C(O)C(=O)N2CCCn2ccnc2)cc1 (stereo unspecified)	1%	3%	-19%	1%	0%
COc1ccccc1-c1cc(C(=O)N/N=C/c2ccc(C)o2)c2ccccc2n1	-10%	?	?	5%	1%
CN1CCN(c2ncc3nc(-c4cn(C)c5ccccc45)c(=O)n(C)c3n2)CC1	.	23µM*	23µM*	.	.
NC1=NC[C@H](c2ccccc2)N1CC1CCCCC1	3%	16µM*	13µM*	.	.
